# Measurements taken from PubChem BioAssay (NCI).
# The panel holds about 79,000 compounds, 15% with a hit somewhere; the sample as a whole holds those more often. A number with no mark means an inactive call. Activity calls are given as the source filed them. No stated cut-off is given here; in the data, active means growth inhibition above about 70%; inactive means the rest.
# Assay: NCI Yeast Anticancer Drug Screen. Data for the rad52 strain (AID 147);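 further: 0% = growth of vehicle-treated control cultures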
# Conditions: S. cerevisiae rad52 mutant growth inhibition, hits give high values
# Protocol: Growth inhibition of yeast strains with defined genetic alterations is measured as a screen for potential anti-cancer activity. Selected strains with alterations in DNA damage repair or cell cycle control were exposed to compounds and growth inhibition was measured relative to vehicle treated controls. The strain used in this assay is rad52
Structure (SMILES),growth inhibition (at 1.2 µM),growth inhibition (at 3.7 µM),growth inhibition (at 11.0 µM),growth inhibition (at 33.0 µM),growth inhibition (at 100.0 µM)
C=CCC1=C(C)C(OC(=O)/C=C/c2ccccc2)CC1=O (stereo not given),-4%,0%,2%,5%,39%
CCCCCCCCCCCC(=O)N(C)C,-12%,-6%,-19%,30%,98% (active)
N#Cc1ccc(C2NN=CC23C(=O)c2ccccc2OC3c2ccccc2)cc1 (stereo not given),2%,5%,4%,3%,5%
CCC/C(Cl)=N\OC(=O)Nc1ccc(Br)cc1,58%,69%,94% (active),98% (active),98% (active)
O=C(Nc1ccc(Cl)cc1)OCC#CCCl,5%,-1%,15%,16%,27%
NCCNc1ccc(NCCN)c2c1C(=O)c1c(O)ccc(O)c1C2=O,24%,83% (active),88% (active),85% (active),63%
N#Cc1c(N)[nH]c2ccc(Sc3ccccc3)cc12,1%,0%,14%,94% (active),81% (active)
CCCCCCCCC/C=C/C=C/C(=O)NCC(=O)NC1C(O)C(O)C(Nc2ncnc3nc[nH]c23)OC1C(O)CO (stereo not given),-19%,11%,10%,69%,67%
